Shown are actives, neighbours in structure and some others; about 2.7% of the full set was active somewhere.
KKLEB cytotox = cytotoxicity in KKLEB CF airway cells, primary screen, cytotoxicity control for CF NF-kB inhibitor project, cell-based, uHTS, fluorescence assay plates | KKLEB CF airway cells viability, ATPlite luminescence, overnight; hits give low values; cells stimulated with P. aeruginosa culture filtrate | activity change (cytotoxicity), % at 5 µM | 360,000 compounds, 0.36% hits;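 active means corrected activity change at or below -50% at 5 µM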
CF NFkB block = inhibitors of PAF-induced NF-kB signaling, primary screen, cell-based, GFP fluorescence, uHTS; KKLEB NF-kB-GFP reporter, GFP fluorescence overnight; 360,000 compounds, 0.86% hits; AID 588850, 2011; inhibition, % at 5 µM;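 active means at least 50% inhibition at 5 µM, scaled per plate between neutral and stimulator controls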;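 further: PAF is a Pseudomonas aeruginosa culture filtrate used as stimulus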
HIF-2a inh = HIF-2a reporter inhibitors, primary screen, luminescence, 786-0 RCC cells. 786-0 RCC cells HIF-2a reporter, luciferase luminescence, overnight. inhibition, % at 18.8 µM. 360,000 compounds, 0.72% hits. AID 624352, 2012;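 active means inhibition of the luminescence signal of 40% or more relative to plate controls, in a single-dose primary screen at 18.75 µM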
Peg3 promoter = Peg3 promoter-driven luciferase inhibitors, primary screen, cell-based, HeLa, luciferase luminescence; HeLa PEG-Prom luciferase reporter, overnight; inhibition, % at 20 µM; 360,000 compounds, 1.7% hits; AID 588405, 2011;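 active means inhibition of at least 50% at 20 µM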
Shn3 inh set2 = reduction of Shn3 3'UTR firefly luciferase signal, primary screen, Schnurri-3 inhibitor project, cell-based, Clone20 osteoblasts, set 2; Clone20 osteoblast Shn3 3'UTR firefly luciferase, 24 h; inhibition, % at 12.5 µM; 360,000 compounds, 0.52% hits; AID 588674, 2011;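 active means mean inhibition of at least 75% with every replicate also reaching 75%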
TRPM1 prom inh = inhibitors of MITF-dependent TRPM1 promoter reporter, primary screen, cell-based, SK-MEL-5, single point, luciferase. AID 488899, 2010. SK-MEL-5 TRPM1 promoter luciferase, 24 h. inhibition, % at 12.5 µM. 330,000 compounds, 0.83% hits;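 active means mean inhibition across replicates of 60% or more, whatever share of single replicates reaches that level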
Large screens that a line does not name were inactive.

O=C(Nc1ccccc1)NC1(C(=O)NCc2ccc3c(c2)OCO3)CCCCC1	none
CN(C)c1ccc(/C=N/NC(=S)NCc2ccco2)cc1	none
Cc1ccc2nc3c(cc(C(=O)NCc4ccccc4)c(=N)n3CCCn3ccnc3)c(=O)n2c1	Peg3 promoter 54.4
COc1ccccc1C(=O)NCCC(=O)Nc1ccc(OC(F)(F)F)cc1	none
CC(=O)OCC(=O)C1(O)CCC2C3CCC4=CC(=O)CCC4(C)C3(F)C(O)CC21C (configuration not stated)	CF NFkB block 75
O=C(CSc1n[nH]c(-c2ccccn2)n1)Nc1cccc(Cl)c1	Shn3 inh set2 92
COc1cc(O)cc(O)c1C(=O)/C=C/c1ccccc1	CF NFkB block 52
CC(C)(C)c1ccccc1NC(=O)Nc1nc(C(N)Cc2ccc(F)cc2)cs1 (configuration not stated)	Peg3 promoter 98 (no result: TRPM1 prom inh)
CC(=O)C1(O)CCC2C3CC(C)C4=CC(=O)CCC4(C)C3CCC21C (configuration not stated)	none (no result: TRPM1 prom inh)
C[n+]1ccccc1/C=C1\Sc2ccccc2N1CCO	none
CCN1/C(=C/c2cccc[n+]2C)Sc2ccc(OC)cc21	none
CCCOc1ccc(Br)cc1/C=N/NC(=O)c1cc(OC)c(OC)c(OC)c1	none
Cc1cccn2c(=O)nc(SCC(=O)NC3CCCC3)nc12	none
CC1C/C(=N\Nc2ccc(S(N)(=O)=O)cc2[N+](=O)[O-])CC(C)(C)C1 (configuration not stated)	none
COc1ccc2cc(C(=O)Nc3ccc(S(N)(=O)=O)cc3)sc(=O)c2c1OC	Peg3 promoter 79
Cc1cc(C)cc(Cn2cc(CN3CC(N4CCN(C)CC4)CS3(=O)=O)nn2)c1 (configuration not stated)	none (no result: KKLEB cytotox, CF NFkB block, Peg3 promoter, Shn3 inh set2, TRPM1 prom inh)
COc1ccccc1-c1cc2nc(-c3ccccc3)cc(N3CCN(C(=O)c4ccoc4)CC3)n2n1	Peg3 promoter 81 (no result: TRPM1 prom inh)
CCCSc1nc(SCC(=O)NCc2ccccc2)c2c3c(sc2n1)COC(C)(CC)C3 (configuration not stated)	none
Cc1cc(C(=O)c2ccc(C(C)(C)C)cc2)c(NC(=O)CCl)s1	Peg3 promoter 103.2
Cc1cc(C(=O)CCl)c(C)n1-c1ccon1	CF NFkB block 58, Peg3 promoter 53
CC(=O)Nc1cc(-c2ccc(CO)cc2)cn2c(-c3cccc(C(F)(F)F)c3)cnc12	none (no result: TRPM1 prom inh)
Cc1cc(SCC(=O)N/N=C/c2ccc(O)cc2O)c(C)cc1Br	Shn3 inh set2 93
